# Screens from PubChem BioAssay.
# aSyn UTR act – Activators via SNCA 5'UTR binding, MLPCN; alpha-synuclein 5'UTR reporter, activators screen; activity score, % (tested at 7.5 µM), hits read low; 7.1% of 300,000 active; in the data active means activity score below about -60%
# An asterisk follows results filed as active. A selection follows.
SMILES,aSyn UTR act
COc1ccc2c(CC(=O)N3CCc4ccccc43)coc2c1,-104.5*
Cc1cccnc1Nc1nc(-c2ccccc2)cs1,-128.3*
CCOc1ccc(CC(=O)Nc2ccc(NC(=O)c3ccco3)cc2)cc1OCC,65.9
CC(C)(O)C#Cc1ccc(C(=O)NC2CCCCC2)s1,-97.9*
Cc1ccc(/C(N)=N/OC(=O)c2ccc3ccccc3c2)cc1,-123.9*
Cn1cccc1/C=C1\SC(=Nc2cccc(O)c2)NC1=O,-240.8*
O=C(Nc1ccc(CN2CCOCC2)cc1)c1ccccc1F,-75.8*
CCC(=O)Nc1ccc(NC(=O)c2ccco2)c(OC)c1,-142.3*
COc1ccc(NCc2nnc(SCC(=O)c3ccc(OC)cc3)n2C)cc1,-127.4*
CCSc1nnc(NC(=O)c2ccccn2)s1,66.7
N/C(=N\OC(=O)/C=C/c1ccccc1Cl)c1ccncc1,-126.1*
N/C(=N\OC(=O)c1ccc(Cl)cc1Cl)c1ccncc1,-112.0*
CS(=O)(=O)N1CCc2cc(C(=O)Nc3ccc(Cl)cc3)ccc21,-137.9*
CC(C)Sc1ccc(C(=O)Nc2ccc(F)cc2F)cn1,-140.1*
CC(=O)Cn1nnc2sc(-c3ccccc3)cc2c1=O,-90.2*
Cc1cccc(-c2nc(-c3ccncc3)no2)c1,-68.5*
c1ccc(CSc2n[nH]c(-c3ccco3)n2)cc1,-63.7*
COc1ccc(Nc2cc(Nc3ccccc3)ncn2)cc1,-80.9*
COc1cc2c(cc1OC)CN(c1ccc(C(F)(F)F)cn1)CC2,-156.5*
Cc1cccc(N/N=C/c2ccc(C)s2)c1,-180.0*
CCCC(=O)N1CCN(c2nc3ccc(CC)cc3s2)CC1,-115.6*
COc1cc(C(=O)N=c2sc3ccccc3n2C)cc(OC)c1OC,-103.3*
CCOC(=O)c1ccc2nc3c(cc2c1)CCS3,-148.5*
COc1ccc(CNc2ccc3c(c2)CCC3)cc1Br,-104.7*
O=C(Nc1ccc(-c2cn3ccccc3n2)cc1)c1ccco1,-208.5*
SMILES,aSyn UTR act
CCOc1ccc(C(=O)c2cccs2)cc1,-182.5*
CN(C)/C=N/c1ncnc2c1cnn2-c1ccc(C(F)(F)F)cn1,-83.9*
Cc1ccc(S(=O)(=O)Oc2ccc(C)cc2/C=N/N=C2\NC(=O)C(C)S2)cc1 (stereo not drawn),-66.2*
N/C(=N\OC(=O)Cc1cccs1)c1ccccc1,-213.9*
Oc1ccccc1C1CC(c2cccs2)=NC(c2ccc(Cl)cc2)N1 (stereo not drawn),-94.0*
O=C1CCC(=O)N1c1ccc(-c2nc3ccccc3s2)cc1,-119.8*
CC(Sc1nnc(NCc2ccccc2)s1)C(=O)Nc1ccc2c(c1)C(=O)c1ccccc1C2=O (stereo not drawn),-165.0*
COc1ccc(C(CC(=O)c2ccc(O)cc2)S(=O)(=O)c2ccc(C)cc2)cc1 (stereo not drawn),-250.3*
CCC(C)(C)C1CCC(=NNc2nc3ccccc3[nH]2)CC1 (stereo not drawn),-69.3*
CCOC(=O)N1CCN(C(=O)CCCOc2ccccc2)CC1,-114.7*
CC(=O)Nc1ccc(Nc2nc(-c3cc4ccccc4oc3=O)cs2)cc1,-449.4*
O=C(CSc1n[nH]c(-c2ccccn2)n1)Nc1ccc(F)cc1,72.8
CN1C(=O)/C(=C2\SC(=S)N(CCCCCC(=O)O)C2=O)c2ccccc21,-66.7*
O=C(Nc1ccc(F)c(F)c1)c1ccc2c(c1)OCO2,-156.5*
CCS/C(N)=N/N=C/c1cc(C)ccc1O,-82.2*
Cc1cc(N2CCOCC2)nc2ccc(NC(=O)CCC(=O)N3CCCC(C)C3)cc12 (stereo not drawn),-86.5*
Cc1ccc(C)n1-n1c(C)nc2sc(-c3ccccc3)cc2c1=O,-104.7*
O=C(/C=C/c1cnc2ccccc2n1)NC12CC3CC(CC(C3)C1)C2,-139.6*
CC/C(=N\NC(=O)c1csc(C)c1C)c1cccs1,-181.8*
COc1cc2c(cc1NC(=O)c1ccco1)CCCC2,-278.5*
O=C(/C=C/c1ccc2c(c1)OCO2)c1ccccn1,-140.3*
O=C(Nc1ccc2c(c1)CCC2)Nc1ccc2c(c1)OCO2,-111.1*
O=C(N/N=C/c1ccc2c(c1)OCO2)C1CC1,-66.7*
CC(C)CC(=O)NC(=S)NNC(=O)c1ccc(NC(=O)C2CCCCC2)cc1,74.7
COc1ccc2sc3ccccc3c(=O)c2c1OC,-145.0*
SMILES,aSyn UTR act
Cc1ccc(C(=O)/C=C/c2c[nH]c3ccccc23)cc1,-237.2*
COC(=O)c1ccc2c(c1)C(C)(C)C(/C=C/c1ccc(O)cc1)=[N+]2C,119.3
C/C=C/c1ccc(OCC(=O)Nc2ccncc2)c(OC)c1,-72.0*
Cc1ccc(Nc2nc(-c3ccc(F)cc3)cs2)nc1,-174.9*
CCCNC(=O)C(=O)Nc1ccc2c(c1)N(S(=O)(=O)c1cccs1)CCC2,-79.4*
CCOc1ccc(/C=N/NC(=O)c2ccoc2C)cc1OC,-110.1*
O=C(NCc1ccncc1)C(=O)N/N=C/c1ccc(OCc2ccccc2)cc1,-92.7*
O=C(COC(=O)c1c(F)cccc1Cl)NC1CCCC1,-77.8*
COc1cccc(Nc2nc(-c3sc(N)nc3C)cs2)c1,-111.9*
COc1cccc(C(=O)COc2ccc3c(C)cc(=O)oc3c2)c1,-106.3*
O=C(NCc1ccncc1)Nc1ccc2c(c1)OCO2,-64.3*
CN(C)CCNC(=O)c1cc2c(s1)-c1ccc(Cl)cc1SC2,100.5
O=C(Nc1ccc(Cl)cc1)c1csc(-c2ccncc2)n1,-65.6*
CC(=O)c1cccc(NC(=S)NC(=O)CC(C)(C)C)c1,-134.5*
Cc1ccsc1C1NC(=O)c2c(sc3c2CCCC3)N1 (stereo not drawn),-218.0*
COc1ccccc1OCC(=O)Nc1cccc(-c2nnc(-c3ccco3)o2)c1,-87.5*
CCOc1ccccc1NC(=O)Nc1ccc2c(c1)OCO2,-85.0*
CCn1c(COc2ccc(OC)cc2)nc2ccccc21,-94.4*
CCOC(=O)c1cc(C(=O)Nc2cccc(C)c2)nn1C,-120.6*
Cc1cc(-c2nc3cccnc3s2)ccc1NS(=O)(=O)c1cccs1,-167.5*
Cc1cccc(NC(=O)c2cc(-c3cc(C)ccc3O)n[nH]2)c1,-226.9*
CC(C)NC(=O)c1cc(-c2ccc3c(c2)OCO3)on1,-110.3*
CC(=O)N(/N=C1\Sc2ccccc2C1=O)c1ccccc1C,-170.1*
CCOC(=O)c1cnc(NCc2ccccc2)nc1C,-73.1*
O=[N+]([O-])c1ccc(N/N=C/c2ccccc2O)cc1,-165.1*
SMILES,aSyn UTR act
CC(C)(C)n1ncc2c(=O)n(CC(=O)c3ccc(Cl)cc3)cnc21,-196.6*
O=[N+]([O-])c1ccccc1-c1nc(-c2ccc(Br)o2)no1,-265.9*
COc1ccc(/C=N/NC(=O)c2nc(-c3ccccc3)n(-c3ccccc3)n2)c(O)c1,87.1
CC1CCN(c2ncnc3c2cnn3-c2ccccc2)CC1,-118.8*
Cc1ccc(NC(=O)c2ccc(Cl)nc2)cc1,-116.2*
COc1nn(-c2ccccc2)c(=O)c(Cl)c1Cl,-347.4*
COc1ccccc1-n1cc2c([N+](=O)[O-])cc([N+](=O)[O-])cc2n1,-69.2*
COc1cccc(NC(=O)/C=C/c2ccco2)c1,-157.9*
Cc1cc(NC(=O)Nc2ccccc2F)ccc1Br,-242.9*
Cc1cc(=O)n2cc(-c3ccccc3)nc2[nH]1,-70.4*
CCOC(=O)/C(C#N)=C/c1ccc(-c2ccsc2C(=O)OC)o1,-117.4*
Cc1cc(C(=O)CSc2n[nH]c(N)n2)c(C)n1-c1ccc(F)cc1,-82.7*
